Shown are actives, neighbours in structure and some others; about 6.6% of the full set was active somewhere.
HT1080 IDH1KD tx: HT-1080 IDH1 knockdown cell toxicity (counter line) | HT-1080 IDH1 knockdown viability, ATP luminescence, 48 h | Potency, µM (top dose mostly 46.1 µM), hits mostly cytotoxic | 360,000 compounds, 2% hits | AID 686971
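CellTiter-Glo luminescence after 48 h compound exposure at 37 degrees C of IDH1-knockdown HT-1080 cells in 5% FBS RPMI. %Activity scaled between DMSO wells and cell-free media wells, with curves fitted and assigned curve classes.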
KB-V1 cytotox: kills drug-selected multidrug resistant KB-V1 cells; KB-V1 MDR cells viability, CellTiter-Glo, 72 h; Potency, µM (highest dose often 46.1 µM), hits mostly cytotoxic; 400,000 compounds, 3.4% hits; AID 1347076; also: nearly all actives have a fitted effect of over 60% in size
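Luminescent ATP read-out (CellTiter-Glo, 10 min) measures survival of drug-selected KB-V1 MDR cells after 72 h, 37 degrees C compound exposure. Medium: phenol-red-free DMEM, 10% FBS. Values from fitted concentration-response curves.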
HepG2 tox: HepG2 cytotoxicity, counter-screen for TGF-b inhibitors; Potency, µM (titrated, usually from 46.1 µM), actives largely listed as cytotoxic; 410,000 compounds, 0.76% hits; HepG2 CAGA-GFP viability, ATP luminescence, 18 h; AID 588856
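HepG2 CAGA-GFP cells (1000/well, DMEM with 1% FBS) received compound, then TGF-beta at 500 pg/mL final, and were incubated 18 hours at 37 degrees C. Viability was read by CellTiter-Glo luminescence. Media-only wells were set as complete cell-killing and DMSO as no toxicity.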
KB-3-1 cytotox: kills parental KB-3-1 adenocarcinoma cells. KB-3-1 viability, CellTiter-Glo ATP luminescence, 72 h. Potency, µM (doses to about 46.1 µM), usual class: cytotoxic. 400,000 compounds, 1.4% hits. AID 1347075; also: nearly all actives have a fitted effect of over 60% in size
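Cytotoxicity in the drug-sensitive parental line KB-3-1 was scored as loss of CellTiter-Glo luminescence following 72 h incubation with compound. Values come from curve fitting of normalized concentration-response data.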
HT1080NT lethal: kills 2HG-producing HT-1080-NT fibrosarcoma cells. AID 686970. 360,000 compounds, 1.6% hits. HT-1080-NT fibrosarcoma viability, CellTiter-Glo ATP luminescence, 48 h. Potency, µM (top dose mostly 46.1 µM), usual class: cytotoxic;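 also: NT is the 2HG producing partner of a matched IDH1 knockdown line; nearly all actives have a fitted effect of over 55% in size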
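750 cells/well, RPMI + 5% FBS; 2 h settle, compound pin-transfer, 48 h at 37 degrees C. CellTiter-Glo 10 min RT, luminescence. Normalized to DMSO and media-only wells.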
TGFb SMAD3 inh: inhibitors of TGF-b signaling; HepG2 CAGA-GFP TGF-b/SMAD3 reporter, GFP fluorescence, 18 h; TGF-beta stimulated, 500 pg/mL final; Potency, µM (highest dose often 46.1 µM), hits mostly inhibitors; 410,000 compounds, 1.2% hits; AID 588855; also: nearly all actives have a fitted effect of over 65% in size
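Cell-based qHTS in HEPG2 carrying a CAGA-GFP Smad reporter; compounds added before 500 pg/mL final TGF-beta, 18 h incubation at 37 degrees C, GFP fluorescence quantified per cell by imaging cytometry.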
A number is an active result; i = inactive; ? = inconclusive; nt = no result given; [ ] = remark or other dose. Calls follow the shape of the dose curve; as a rule, active = well fitted curve in the direction sought with a large enough effect; inconclusive = small, poorly fitted or top-dose-only effect, or another doubt; inactive = no such curve, though single readings can be large; an effect the other way counts as inactive or inconclusive.

SMILES	HT1080 IDH1KD tx	KB-V1 cytotox	HepG2 tox	KB-3-1 cytotox	HT1080NT lethal	TGFb SMAD3 inh
Cc1cccc(OCCn2c(NC(=O)c3ccco3)nc3ccccc32)c1	i	2.3µM	i	?	i	i
Cc1cnc2ccccc2c1/C=C/c1ccc(N(C)C)cc1	nt	?	i	?	nt	i
Cc1ccc(S(=O)(=O)Nc2cc(Cl)c(O)c3ncccc23)cc1	?	?	2.8µM	?	i	6.3µM
CC(C)CCNC(=O)Cn1cc(S(=O)(=O)Cc2ccc(F)cc2)c2ccccc21	nt	i	i	i	nt	?
CCOC(=O)CNc1ccc(C(=O)OCC)cc1[N+](=O)[O-]	i	i	i	i	i	i
COc1ccccc1N1CCN(CC(=O)Nc2ccc(CN3CCCCC3)cc2)CC1	i	i	i	i	i	i
C=CCNC(=O)CSc1nc2cc(C(=O)OCC)ccc2n1CC	i	i	i	i	i	i
CC(C)(C)NNC(=S)Nc1cccc(F)c1	5.8µM	i	i	i	2.9µM	?
Cc1nn(-c2ccccc2)c(Cl)c1C(=O)N1CCN(c2ncnc3c2cnn3-c2ccccc2)CC1	?	?	i	?	21µM	?
COc1ccc(NC(=O)CC2C(=O)N(C)C(=S)N2Cc2cccs2)cc1 (stereo not drawn)	i	i	i	i	i	i
COc1ccc(Nc2cc(C)c3cc(NC(=O)c4cc(OC)cc(OC)c4)ccc3n2)cc1	nt	?	i	8.2µM	nt	?
O=c1c2oc3ccccc3c2n(Cc2cccc(C(F)(F)F)c2)c(=O)n1Cc1ccc2c(c1)OCO2	nt	nt	i	nt	nt	i
CC(=O)Nc1ccc(-c2csc(Nc3cc(C)ccn3)n2)cc1	?	?	i	?	?	?
CCOC(=O)c1cccc(NC(=O)/C=C/c2ccc([N+](=O)[O-])cc2)c1	i	4.1µM	i	i	i	?
O=C(NC1CCCC1)C(c1ccc(F)cc1)N(Cc1ccc(F)cc1)C(=O)CCl (stereo not drawn)	i	18.4µM	i	?	i	i
Cc1ccc(-c2cc(C(=O)NCC3CCCO3)no2)cc1 (stereo not drawn)	i	i	i	i	i	i
COc1ccc(-c2nnc3ccc(SC(C(C)=O)C(C)=O)nn23)cc1OC	i	i	i	i	i	i
Cc1ccc(NC(=S)NCC23C=CC(O2)C2C(=O)N(c4ccc(C)cc4)C(=O)C23)cc1 (stereo not drawn)	i	13µM	i	i	i	?
Cc1ccc(C)c(NS(=O)(=O)c2ccc(OCC(=O)N3CCOCC3)cc2)c1	i	i	i	i	i	i
Cc1ccc(C)c(NC(=O)Cn2cc(C(=O)C3CCCCC3)c3ccccc32)c1	nt	?	i	i	nt	i
Cc1cc(C)c(NC(=O)CNC(=O)CN(C)Cc2ccc(Br)s2)c(C)c1	i	16.4µM	i	i	i	i
CC1=C(c2ccc(C)cc2)S(=O)(=O)N(Cc2ccc(C(=O)NCc3ccccc3)cc2)C1=O	nt	nt	i	nt	nt	i
COc1ccc(S(=O)(=O)NCC(c2ccco2)S(=O)(=O)c2ccc(C)cc2)cc1C (stereo not drawn)	nt	nt	i	nt	nt	10µM
CCCCCCSc1ccc([C@H]2N[C@@](Cc3ccccc3)(C(=O)OC)[C@H]3C(=O)N(C)C(=O)[C@@H]23)cc1	i	16µM	i	?	i	?
Cc1ccc(Nc2nc(N)nc(CN3CCN(Cc4ccc5c(c4)OCO5)CC3)n2)cc1C	?	?	i	i	?	i
SMILES	HT1080 IDH1KD tx	KB-V1 cytotox	HepG2 tox	KB-3-1 cytotox	HT1080NT lethal	TGFb SMAD3 inh
COc1ccc(CCN2C(=O)N(c3ccc(C)cc3)C(=O)C2CC(=O)Nc2ccc(F)cc2)cc1 (stereo not drawn)	nt	?	i	?	nt	?
CC(C)(C)c1ccc(C(=O)NCC2CCCN2S(=O)(=O)c2ccccc2)cc1 (stereo not drawn)	i	?	i	?	?	i
COc1cc(NC(=O)c2cc(C)nc3c2c(C)nn3-c2ccccc2Cl)cc(OC)c1	nt	?	i	i	nt	?
CC(=O)N1CCc2cc(CNC(=O)Cc3ccc(F)cc3)ccc21	nt	nt	i	nt	nt	i
Cc1ccc(S(=O)(=O)N2CCCCC2)cc1NC(=O)CNC(C)c1ccc(Cl)c(Cl)c1 (stereo not drawn)	i	i	i	15µM	?	?
Cc1[nH]n(-c2ccc([N+](=O)[O-])cc2)c(=O)c1C=NCCc1c[nH]c2ccccc12	?	i	i	i	?	i
CCCCn1c(SCC(=O)Nc2cc(C)on2)nc2c1c(=O)n(C)c(=O)n2C	i	15µM	i	i	i	i
C/C(=N\NC(=O)c1ccc(NS(=O)(=O)c2cccs2)cc1)c1ccc(O)cc1O	23µM	i	i	?	?	?
O=C1c2ccccc2C(=O)N1c1ccc2ncccc2c1	nt	?	i	?	nt	i
COCCOC(=O)c1c(C)oc2ccc(NS(=O)(=O)c3ccc(F)cc3)cc12	i	5.17µM	i	i	i	?
CC1CCCN(c2nc3ccsc3c(=O)s2)C1 (stereo not drawn)	i	16.4µM	i	?	i	i
Cc1ccccc1OCC(=O)NCC(C)NC(=O)COc1ccccc1C (stereo not drawn)	nt	i	i	i	nt	i
Cn1cc(CNC(=O)C2CCCCC2)cn1	i	i	i	i	i	i
COc1ccc(CCNC(=O)c2nc(-c3ccc(Cl)cc3)n3c2CCCCC3)c(OC)c1	nt	i	i	i	nt	8.9µM
COc1nc(OC)nc(N2CCC(C(=O)NCC3CCCCC3)CC2)n1	i	18µM	i	i	i	i
CCN(CC)C(=O)c1ccc2c3c(cccc13)C(=O)N(CCc1ccc(OC)c(OC)c1)C2=O	i	7.31µM	i	?	i	i
CCN(CC)S(=O)(=O)c1ccc(N2CCOCC2)c(NC(=O)c2ccccc2)c1	i	?	i	i	i	i
COCCCNC(=S)N(Cc1ccccc1)Cc1nc2ccccc2c(=O)[nH]1	i	i	i	i	i	i
COc1ccc(N2CCN(C(=O)CCNS(=O)(=O)c3cccs3)CC2)cc1	i[9.24 µM]	i	i	i	i	i
COc1ccc(CCn2c(C)cc(C(=O)CSc3nc(N)cc(=O)[nH]3)c2C)cc1	i	i	i	i	?	i
Cc1ccc(Cl)cc1NC(=O)CCCN1C(=O)CCn2nc(-c3cn(C)c4ccccc34)cc21	nt	i	i	i	nt	?
Cc1cccc(/C=C\c2nc3ccccc3c(=O)[nH]2)c1	5.8µM	?	i	15µM	?	i
NS(=O)(=O)c1ccc(NC(=O)CSc2n[nH]c(=O)n2Cc2ccccc2)cc1	i	i	i	i	i	i
COc1cc(C=C2C(=O)OC(C)(C)OC2=O)ccc1OCC(=O)Nc1ccccc1	i	i	i	i	i	i
O=C(N/N=C/c1ccc([N+](=O)[O-])s1)c1ccccc1	i	i	12.6µM	?	i	11.2µM

Screening data from PubChem.
